Sampled rows, rich in hits. Any-hit rate of the full collection: about 19%.
Shiga inhibitor = A qHTS for Small Molecule Inhibitors of Shiga Toxin. Vero cells, Shiga toxin protein synthesis inhibition reporter. AID 2315, 2010. 290,000 compounds, 9.2% hits. inhibition, % at 38.7 µM; in the data active = inhibition mostly above about 28%, no sharp cut-off; inactive = mostly below about 43%; note: 0% is about no effect
Lassa entry inh = qHTS for Inhibitors of binding or entry into cells for Lassa Virus. Potency, µM (series often up to 37.9 µM), for the others: at the highest dose activity change, negative = inhibition, hits mostly inhibitors. Lassa virus pseudotype entry inhibition, cell reporter. 300,000 compounds, 1.2% hits; calls by dose curve; tested in HEK293 cells; note: potency is the fitted concentration of half-maximal effect; % is set by controls: 0 for no effect and ±100 for the full control effect; nearly all actives have a fitted effect of over 50% in size
Pf growth 48h = Primary qHTS for delayed death inhibitors of the malarial parasite plastid, 48 hour incubation; Potency, µM (titrated, usually from 28.7 µM), for inactives: at the top dose activity change, negative = inhibition, hits mostly inhibitors; P. falciparum luciferase growth in erythrocytes, 48 h; 310,000 compounds, 5.9% hits; note: potency is the fitted concentration of half-maximal effect; % is set by controls: 0 for no effect and ±100 for the full control effect
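Erythrocytes infected with P. falciparum carrying an integrated firefly luciferase reporter (2% hematocrit, 0.1% parasitemia final) were exposed to compounds in RPMI 1640 with 0.5% Albumax at 37 C, 5% CO2. Growth inhibition was scored as reduced luminescence.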
Marburg entry inh = qHTS for inhibitors of binding or entry into cells for Marburg Virus; Marburg virus pseudotyped entry inhibition, cell reporter; Potency, µM (titrated, usually from 37.8 µM), for inactives: at the top dose activity change, negative = inhibition, most hits filed as inhibitors; 300,000 compounds, 1.8% hits; AID 540276, 2011; calls by dose curve; tested in HEK293 cells; note: potency is the fitted concentration of half-maximal effect; % is set by controls: 0 for no effect and ±100 for the full control effect
Pf growth 96h = Primary qHTS for delayed death inhibitors of the malarial parasite plastid, 96 hour incubation; P. falciparum luciferase reporter growth, 96 h; 320,000 compounds, 6.9% hits; Potency, µM (series often up to 28.7 µM), for the others: at the highest dose activity change, negative = inhibition, actives largely listed as inhibitors; note: potency is the fitted concentration of half-maximal effect; % is set by controls: 0 for no effect and ±100 for the full control effect
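Infected RBCs, 2% Hct / 0.05% parasitemia final; luciferase-reporter P. falciparum; cpd 96 h, 37 C, 5% CO2; luciferase detection reagent; luminescence.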
Cycloheximide cs = Cycloheximide Counterscreen for Small Molecule Inhibitors of Shiga Toxin; 300,000 compounds, 12% hits; AID 2314, 2010; max response, %; cell reporter, cycloheximide protein synthesis inhibition counterscreen; in the data active = max response mostly above about 13%, no sharp cut-off; inactive = mostly below about 14%; note: read at 38.3 µM for the half of the compounds with a filed dose; 0% is about no effect
* marks the source's active call; other numbers are inactive results; ? = inconclusive; · = no result shown; [ ] = another dose, or the depositor's remark. Unless noted, calls come from the whole dose curve; as a rule, active = well fitted inhibition curve with a large enough effect; inconclusive = small, poorly fitted or top-dose-only effect, or another doubt; inactive = no such curve, though single readings can be large or run the other way.

SMILES	Shiga inhibitor	Lassa entry inh	Pf growth 48h	Marburg entry inh	Pf growth 96h	Cycloheximide cs
C=CCc1cccc(/C=N\n2cnnc2)c1O	·	·	·	37.5%	·	·
Cc1cc(C)cc(NC(=O)COCc2cc(-c3ccc4c(c3)OCO4)on2)c1	·	-1.2%[46.1 µM]	·	·	·	·
O=C(CSc1ncccn1)N/N=C/c1ccc2c(c1)OCO2	24.9	0.4%[46.1 µM]	49.0%	?	-29.4%	34.2*
COC(=O)[C@H](Cc1ccccc1)NC(=O)[C@@H](N)CC(=O)O	·	·	6.7%	·	34.0%	·
O=C(c1ccc(C(F)(F)F)cc1)n1ccc(-c2cccs2)n1	-10.0	7.2%	55.6%	?	-15.9%	-3.0
Cn1c(N)nc2ccccc2c1=O	27.4	5.4%	18.8%	-1.8%[46.1 µM]	12.4%	-2.5
CCc1ccc(Nc2ncccc2C#N)cc1	24.9	20.6%	90.9%	?	106.5%	28.2*
COC(=O)C1=C(C)Nc2nc3ccccc3n2C1c1cc(OC)c(OC)c(OC)c1 (stereo unspecified)	-4.9	?	1.85µM*	?	?	-2.7
NC(=O)CSc1ncc2c(n1)-c1ccccc1N(Cc1ccccc1)S2(=O)=O	·	17.4%[46.1 µM]	·	·	·	·
Cc1ccc2nc(-c3cccnc3)cc(C(=O)Nc3ccc(F)cc3C)c2c1	6.8	?	?	?	-15.7%	-0.6
C1=C(C(c2nnnn2C2CCCCC2)N2CCCCC2)COc2ccccc21 (stereo unspecified)	-8.6	-25.0%	4.2%	-4.3%	28.6%	-3.9
Cc1cc(C(=O)N/N=C/c2c(C)n(C)c3ccccc23)n[nH]1	5.7	9.7%	12.9%	?	-3.6%	1.0
N#CCc1c(C#N)c(N)nc(N2CCN(c3ccc(F)cc3)CC2)c1C#N	-24.5	?	9.28µM*	?	·	0.7
COc1ccc2cc(C3c4cc(OC)c(OC)cc4CCN3C(=O)c3ccco3)c(=O)[nH]c2c1 (stereo unspecified)	-8.5	?	5.22µM*	-16.0%[46.1 µM]	25.8%	-7.9
CCCn1nnnc1SCC(=O)N(C(C)C)C(C)C	2.0	5.2%	15.0%	24.3%	21.4%	4.5
COC(=O)c1cc(-c2c(-c3cc(OC)c(OC)c(OC)c3)noc2C)cc([N+](=O)[O-])c1	17.2	·	56.7%	·	-19.7%	1.0
O=C(NCCCCc1ccccc1)c1cccc(Br)c1	67.8	0.0%	13.9%	0.2%	-0.1%	15.2*
O=[N+]([O-])c1cc(/C=N/N2CCCCC2)ccc1Cl	72.1*	?	51.0%	11.8%[46.1 µM]	55.9%	17.7*
Cc1c2cnn(CC(=O)O)c(=O)c2c(C)n1Cc1cccc(Cl)c1	·	-1.1%[46.1 µM]	·	-1.4%[46.1 µM]	·	·
CC1CCN(c2nncc3ccccc23)CC1	22.2	-10.4%	?	12.5%[46.1 µM]	6.57µM*	-2.1
Cc1nn2c(N)c(C#N)cnc2c1-c1ccc(Cl)cc1	-16.3	-0.7%	·	3.9%	23.3%	29.3
CC1(C)Cc2cccc(OCC(=O)N3CCN(S(=O)(=O)c4ccc(F)cc4)CC3)c2O1	-10.3	-16.7%	?	-17.4%[46.1 µM]	9.28µM*	-3.4
Cc1ccccc1CN1C(=O)CS/C1=N/N=C/c1ccco1	-11.9	10µM*	?	11.2%[46.1 µM]	?	-0.8
Cc1ccc(-c2cc(N)n3nc(-c4ccc(C)cc4)cc3n2)cc1	19.4	-9.0%[46.1 µM]	39.1%	4.3%	48.6%	-1.2
CN(C)c1ccc(/C=C(\Cl)c2nc3ccccc3s2)cc1	79.3*	?	90.7%	?	62.5%	65.8*
COc1cc([N+](=O)[O-])ccc1NC(=O)CN(C)C	-5.3	-2.0%	-9.8%	6.8%	33.6%	-2.1
